Assay results published in PubChem BioAssay (NCI).
The panel holds about 83,000 compounds, 20% with a hit somewhere; the sample as a whole holds those more often.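 In brief: 96-well plates, 48 h treatment, single concentration, percent growth endpoint.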 Unmarked numbers belong to inactive results. Activity calls are given as the source filed them. The calls were made as follows: active = growth percent below 10; inactive = the rest.

Key:
Experiment in all cases: NCI-60 one-dose screen, 48 h (100 = growth as untreated, 0 = no growth, -100 = all killed)
Settings in all cases: 10 µM unless noted
SR leukemia = tested on: SR leukemia
RPMI-8226 leukemia = tested on: RPMI-8226 leukemia
OVCAR-8 ovarian = tested on: OVCAR-8 ovarian
OVCAR-5 ovarian = tested on: OVCAR-5 ovarian
OVCAR-4 ovarian = tested on: OVCAR-4 ovarian
SK-OV-3 ovarian = tested on: SK-OV-3 ovarian
IGROV1 ovarian = tested on: IGROV1 ovarian
OVCAR-3 ovarian = tested on: OVCAR-3 ovarian
NCI/ADR-RES ovarian = tested on: NCI/ADR-RES ovarian
T-47D breast = tested on: T-47D breast
BT-549 breast = tested on: BT-549 breast
MDA-MB-435 melanoma = tested on: MDA-MB-435 melanoma
SW-620 colon = tested on: SW-620 colon
MCF7 breast = tested on: MCF7 breast
HCT-116 colon = tested on: HCT-116 colon
HCC-2998 colon = tested on: HCC-2998 colon
KM12 colon = tested on: KM12 colon
HS 578T breast = tested on: HS 578T breast

| SMILES | growth (SR leukemia) | growth (RPMI-8226 leukemia) | growth (OVCAR-8 ovarian) | growth (OVCAR-5 ovarian) | growth (OVCAR-4 ovarian) | growth (SK-OV-3 ovarian) | growth (IGROV1 ovarian) | growth (OVCAR-3 ovarian) | growth (NCI/ADR-RES ovarian) | growth (T-47D breast) | growth (BT-549 breast) | growth (MDA-MB-435 melanoma) | growth (SW-620 colon) | growth (MCF7 breast) | growth (HCT-116 colon) | growth (HCC-2998 colon) | growth (KM12 colon) | growth (HS 578T breast) |
| --- | --- | --- | --- | --- | --- | --- | --- | --- | --- | --- | --- | --- | --- | --- | --- | --- | --- | --- |
| O=C(CSc1nnc(-c2cc(-c3ccccc3)nc3ccccc23)o1)c1ccc(Br)cc1 | 83.7% | 109% | 100% | 104% | 106% | 112% | 102% | 108% | 107% | 102% | 96.9% | 104% | 107% | 111% | 101% | 113% | 107% |  |
| COc1ccc(C2=NN(C(C)=O)C(c3cccc(Nc4ccnc5cc(Cl)ccc45)c3)C2)cc1 (stereo not given) | -8.23% (active) | 41% | 50% | 87.2% | 42% | 52.9% | 65.7% | 59.3% | 43.6% | 37.5% |  | 41.4% | 74.4% | 37.4% | 44.3% | 83.1% | 54.1% |  |
| O=C(CNC(=O)c1cccc2ccccc12)Nc1ccccc1Cc1ccccc1 | 18.8% [5 µM] | 39.1% [5 µM] | 37.6% [5 µM] | 66.4% [5 µM] | 81.2% [5 µM] | 45% [5 µM] | 53% [5 µM] | 15.5% [5 µM] | 17% [5 µM] | 37.7% [5 µM] | 40.3% [5 µM] | -8.01% [5 µM] (active) | 25.5% [5 µM] | 23.5% [5 µM] | 14.6% [5 µM] | 87.1% [5 µM] | 36% [5 µM] |  |
| COc1ccc(C(=O)/C=C/c2cccc(Nc3ccnc4cc(Cl)ccc34)c2)cc1 | 0.362% (active) | 35.3% | 10.2% | 39.3% | -46% (active) | 64% | 30.2% | 23.9% | 21.3% | 15.7% | 20.6% | 28.1% | 19% | 23.4% | 9.57% (active) | 68.8% | 53% |  |
| COc1cc(C2CC(C3C(=O)N(C)C(=O)N(C)C3=O)=NN2c2cc(Cl)cc(Cl)c2)cc(OC)c1OC (stereo not given) | 94.5% | 85.7% | 96.7% | 108% | 96% | 95.6% | 102% | 97.2% | 87.2% | 79.4% | 99.2% | 98% | 94.7% | 90.4% | 87.3% | 87.7% | 91.8% |  |
| COc1ccc(C2=NN(C=O)C(c3cccc(Nc4ccnc5cc(Cl)ccc45)c3)C2)cc1 (stereo not given) | 12.6% | 23.2% | 17% | 51.5% | 40.1% | 20.6% | 44.1% | 13.8% | 10.8% | 25.1% | 1.59% (active) | 11.7% | 24.8% | 15.7% | 12% | 57.8% | 27.4% |  |
| Cc1sc2nc(NCCc3cccs3)[nH]c(=O)c2c1C | 72.1% | 86.7% | 87.4% | 97.8% | 95.6% | 79% | 101% | 106% | 85.2% | 74.6% | 74.7% | 84.2% | 96.4% | 87.3% | 71% | 101% | 92.6% |  |
| Cc1ccccc1NC(=O)NC(CC(N)=O)c1ccc2c(c1)nc(-c1cccc(Oc3ccc(C(C)(C)C)cc3)c1)n2CCCN1CCCCC1C (stereo not given) | -33.9% (active) | -29.2% (active) | 3.11% (active) | 88.8% | 66.5% | 103% | 46.4% | 53.2% | 94.3% | 47.4% | 93.7% | -53.7% (active) | -62.2% (active) | -76.3% (active) | -73.7% (active) |  | -35.3% (active) |  |
| Cc1nn2c(/C=C3/C(=O)Nc4cc(Cl)ccc43)c(-c3ccccc3)nc2s1 | 15.1% | -19.6% (active) | -25.2% (active) | 52.8% | -85.6% (active) | 73.6% | -23.5% (active) | -71.6% (active) | 24.2% | -63% (active) | 15.4% | -14.8% (active) | -26.8% (active) | 21% | -79% (active) | 120% | 78.7% |  |
| OCCCc1n(Cc2ccc3ccccc3c2)c2ccccc2[n+]1Cc1ccc2ccccc2c1 | -30.9% (active) | 2.19% (active) | 15.2% | 31% | 22.3% | 62.2% | -42.2% (active) | 0.774% (active) | 90.5% | 13.2% | 5.33% (active) | 0.65% (active) | 19.3% | 9.45% (active) | 10.4% | 12.5% | -20.9% (active) |  |
| O=C1C(=O)c2c(nc3ccc(Cl)cn23)-c2ccccc21 | -86.5% (active) | -53.7% (active) | -100% (active) | -100% (active) | -100% (active) | -100% (active) |  | -96% (active) | -41.1% (active) | -55.8% (active) | -99.4% (active) | -89.5% (active) | -100% (active) | -88% (active) | -95.3% (active) | -95.8% (active) |  | -33.8% (active) |
| CN1CCN(c2nc3scc(-c4ccccc4)c3c(=O)[nH]2)CC1 | 94.1% | 97.4% | 106% | 93% | 97.4% | 103% |  | 102% | 99.2% | 104% | 104% | 99.7% | 95.4% | 92.5% | 91.9% | 99.5% | 94.1% | 100% |
| COc1ccc(CNC(=O)c2c(C)n([O-])c3cc(F)c(F)cc3[n+]2=O)cc1 | 37.5% | 86% | 88% | 99.5% | 116% | 111% |  | 56% | 108% | 67.8% | 80.3% | 106% | 71.1% | 55.9% | 97.8% | -73.5% (active) | 96.1% | 97.3% |
| COC(=O)c1cc2oc(/C=N\NC(=O)c3cc4oc(C)c(C)c4[nH]3)cc2[nH]1 | 51.4% | 35.1% | 108% | 111% | 118% | 100% |  | 128% | 102% | 90.2% | 91.3% | 96.6% | 108% | 86.8% | 101% | 101% | 108% | 108% |
